Source: PubChem BioAssay (Tox21)
Where “and” joins values, the source holds several entries; their conditions need not be identical. Equal entries are not always repeated. Records with an inconclusive call do not appear. A structure can be active in one record and inactive in another. Calls of active or inactive are those of the source. Unless noted, the call rests on the fitted dose curve; in most records, active means well fitted curve in the direction sought with a large enough effect in the repeat runs; inconclusive means weak or mixed curves; inactive means no such curve, though single readings can be large; an effect the other way counts as inactive or inconclusive.

Key:
[1] = qHTS assay for small molecule agonists of the p53 signaling pathway (AID 651631; calls by dose curve; further: nearly all actives have a fitted effect of over 15% in size; further: potency means the concentration at half of the fitted maximal effect)
Procedure, shortened: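 Fluorescence intensity from cleaved LiveBLAzer B/G substrate (2 h, room temperature) served as the signal. Beforehand, HCT-116 reporter cells bearing p53 response elements were treated 16 h at 37 °C with DMSO-dissolved compounds.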

[2] = qHTS assay for small molecules that induce genotoxicity in human embryonic kidney cells expressing luciferase-tagged ATAD5 (AID 651632); further: nearly all actives have a fitted effect of over 15% in size
Procedure, shortened: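 HEK293T cells carrying a luciferase reporter tagged to ATAD5 were exposed to compound or DMSO vehicle for 16 hr at 37C, 5% CO2. Amplite was added, and after 30 min at room temperature luciferase activity was read as a marker of ATAD5 induction.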

[3] = qHTS assay for small molecule agonists of the p53 signaling pathway - cell viability (AID 651633; calls by dose curve; further: nearly all actives have a fitted effect of over 30% in size; further: potency means the concentration at half of the fitted maximal effect;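 on activity change, negative = cytotoxicity: p53RE-bla HCT reporter cells with a stable beta-lactamase p53 reporter; series mostly up to about 83 µM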)
Procedure, shortened: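 Viability counter-read: CellTiter-Glo luminescence (30 min, room temperature) in the same p53RE-bla plates. These plates had been exposed to compounds for 16 h at 37 C.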

[4] = qHTS assay for small molecules that induce genotoxicity in human embryonic kidney cells expressing luciferase-tagged ATAD5 - cell viability (AID 651634; calls by dose curve; further: nearly all actives have a fitted effect of over 25% in size)
Procedure, shortened: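 HEK293T cells expressing luciferase-tagged ATAD5 were exposed to compound or DMSO for 15.5 hr at 37C, 5% CO2. Viability was then read as live-cell protease activity by CellTiter-Fluor fluorescence after 30 min at 37C.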

[5] = qHTS assay for small molecule disruptors of the mitochondrial membrane potential - cell viability (AID 720634; calls by dose curve;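 further: human HepG2 liver cancer cells; series mostly up to about 83 µM; nearly all actives have a fitted effect of over 20% in size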)
Procedure, shortened: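 HepG2 cells seeded overnight at 37 C, then exposed to compound or DMSO for 1 hr at 37 C, 5% CO2. m-MPI dye added, then CellTiter-Glo for 30 min at room temperature; viability read as ATP luminescence.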

[6] = qHTS assay for small molecule disruptors of the mitochondrial membrane potential (AID 720635); further: potency means the concentration at half of the fitted maximal effect
Procedure, shortened: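 Mitochondrial membrane potential tracked with Mito-MPS dye, red aggregates (ex 540/em 590 nm) against green monomers (ex 490/em 535 nm). Compound treatment 1 hr at 37C, dye 30 min in HepG2.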

[7] = qHTS assay to test for compound auto fluorescence at 590 nm (red) in HepG2 cells (AID 720674)
Procedure, shortened: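 Red autofluorescence (Ex/Em 540/590 nm, Rose Bengal sodium equivalents) was measured in HepG2 cells, 2,000 per well in MEM plus 10% FBS, plated overnight at 37 C. Readings were taken 1 hr after adding 23 nL compound or DMSO, at 37 C and 5% CO2.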

[8] = qHTS assay to test for compound auto fluorescence at 535 nm (green) in HepG2 cells (AID 720675)
[9] = qHTS assay to test for compound auto fluorescence at 460 nm (blue) in HEK293 cells (AID 720678)
Procedure, shortened: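 Auto fluorescence in the blue band was quantified as triamterene equivalency. HEK293 cells were seeded at 2,000/well, dosed after a 4-5 hr attachment, and kept overnight at 37C before the 405/460 nm reading.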

[10] = qHTS assay to test for compound auto fluorescence at 590 nm (red) in HEK293 cells (AID 720679)
Procedure, shortened: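 Autofluorescence equivalency to Rose Bengal sodium, 540/590nm, in HEK293 cells exposed overnight to 23 nL compound per well.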
On the % scale 0 is the no-effect control and ±100 the full control effect.

Cc1ccccc1C=O
inactive: Potency [1] | Potency [2] | Potency [3] | Potency [4] | Potency [5] | Potency [6] | outcome [7] | outcome [8] | Potency [9] | outcome [10]

CCc1cccc(CC)c1N
inactive: Potency [1] | Potency [2] | Potency [3] | Potency [4] | Potency [5] | Potency [6] | outcome [7] | outcome [8] | Potency [9] | outcome [10]

C1CCCNCC1
inactive: Potency [2] | Potency [3] | Potency [4] | Potency [5] | Potency [6] | outcome [7] | outcome [8] | Potency [9] | outcome [10]

CC[N+](CC)(CC(=O)Nc1c(C)cccc1C)Cc1ccccc1
inactive: Potency [2] | Potency [3] | Potency [4] | Potency [5] | outcome [7] | outcome [8] | Potency [9] | outcome [10]

CC(C=O)Cc1ccc(C(C)(C)C)cc1 (stereo unspecified)
active: Potency [6] 61.1 µM
inactive: Potency [2] | Potency [3] | Potency [4] | Potency [5] | outcome [7] | outcome [8] | Potency [9] | outcome [10]

CCCOCC(C)O (stereo unspecified)
54.5 µM (active) and inactive: Potency [6]
inactive: Potency [2] | Potency [3] | Potency [4] | Potency [5] | outcome [7] | outcome [8] | Potency [9] | outcome [10]

C=CC(C)(C)C
inactive: Potency [1] | Potency [2] | Potency [3] | Potency [4] | Potency [5] | outcome [7] | outcome [8] | Potency [9] | outcome [10]

OCC(O)CS (stereo unspecified)
inactive: Potency [1] | Potency [2] | Potency [3] | Potency [4] | Potency [5] | outcome [7] | outcome [8] | Potency [9] | outcome [10]

Cc1cccc(C)c1[N+](=O)[O-]
inactive: Potency [3] | Potency [4] | Potency [5] | Potency [6] | outcome [7] | outcome [8] | Potency [9] | outcome [10]

C=CC(=O)NCOCCCC
inactive: Potency [2] | Potency [3] | Potency [4] | Potency [5] | Potency [6] | outcome [7] | outcome [8] | Potency [9] | outcome [10]

CC1=CC(=O)CC(C)(C)C1
inactive: Potency [1] | Potency [3] | Potency [4] | Potency [5] | Potency [6] | outcome [7] | outcome [8] | Potency [9] | outcome [10]

CO[Si](CCCNCCN)(OC)OC
inactive: Potency [2] | Potency [3] | Potency [4] | Potency [5] | Potency [6] | outcome [7] | outcome [8] | Potency [9] | outcome [10]

OCC(CO)(CO)CO
inactive: Potency [2] | Potency [3] | Potency [4] | Potency [5] | Potency [6] | outcome [7] | outcome [8] | Potency [9] | outcome [10]

CC(C)(CO)CO
inactive: Potency [1] | Potency [2] | Potency [3] | Potency [4] | Potency [5] | outcome [7] | outcome [8] | Potency [9] | outcome [10]

OCCOCCOCCOCCOCCO
inactive: Potency [1] | Potency [3] | Potency [4] | Potency [5] | Potency [6] | outcome [7] | outcome [8] | Potency [9] | outcome [10]

CN1Cc2c(N)cccc2C(c2ccccc2)C1 (stereo unspecified)
inactive: Potency [2] | Potency [4] | Potency [5] | Potency [6] | outcome [7] | outcome [8] | Potency [9] | outcome [10]

COc1c(Cl)ccc(Cl)c1C(=O)O
inactive: Potency [2] | Potency [3] | Potency [4] | Potency [5] | Potency [6] | outcome [7] | outcome [8] | Potency [9] | outcome [10]

CC(CN1c2ccccc2Sc2ccccc21)N(C)C (stereo unspecified)
inactive: Potency [2] | Potency [3] | Potency [4] | Potency [5] | outcome [7] | outcome [8] | Potency [9] | outcome [10]

CS(=O)(=O)c1ccc(Cl)cc1
inactive: Potency [3] | Potency [4] | Potency [5] | Potency [6] | outcome [7] | outcome [8] | Potency [9] | outcome [10]

CCCCCCCCCCCC(=O)N(C)CC(=O)O
inactive: Potency [2] | activity change, negative = cytotoxicity [3] 23.9% [at 8.08 µM] | Potency [4] | Potency [5] | ratio activity, negative = MMP loss [6] 7.77% [at 8.08 µM] | outcome [7] | outcome [8] | Potency [9] | outcome [10]

O=C1CCCCCCCCCCC1
inactive: Potency [2] | Potency [3] | Potency [4] | Potency [5] | Potency [6] | outcome [7] | outcome [8] | Potency [9] | outcome [10]

N#CCC(=O)O
inactive: Potency [1] | Potency [2] | Potency [3] | Potency [4] | outcome [7] | outcome [8] | Potency [9] | outcome [10]

C[n+]1ccn(CCO)c1
inactive: Potency [2] | Potency [3] | Potency [4] | Potency [5] | Potency [6] | outcome [7] | outcome [8] | Potency [9] | outcome [10]

OC1CCCCC1
inactive: Potency [1] | Potency [2] | Potency [3] | Potency [4] | outcome [7] | outcome [8] | Potency [9] | outcome [10]

COc1ccc2cc3[n+](cc2c1OC)CCc1cc2c(cc1-3)OCO2
active: Potency [1] 61.6 µM | Potency [6] 1.68 µM and 870 nM
inactive: Potency [2] | Potency [5] | outcome [7] | outcome [8] | Potency [9] | outcome [10]
inactive and 30.9 µM (active): Potency [3]

C=C1C[C@]23C[C@@]1(O)CC[C@H]2[C@@]12C=C[C@H](O)[C@@](C)(C(=O)O1)[C@H]2[C@@H]3C(=O)O
inactive: Potency [2] | Potency [3] | Potency [4] | Potency [5] | Potency [6] | outcome [7] | outcome [8] | Potency [9] | outcome [10]

O=c1n(CCCN2CCN(c3cccc(Cl)c3)CC2)nc2ccccn12
inactive: Potency [1] | Potency [3] | Potency [4] | Potency [5] | Potency [6] | outcome [7] | outcome [8] | Potency [9] | outcome [10]

Nc1cccc(N)n1
active: Potency [6] 14.8 µM and 48.6 µM
inactive: Potency [2] | Potency [4] | Potency [5] | outcome [7] | outcome [8] | Potency [9] | outcome [10]
